Results: PubChem BioAssay AID1159580 (chemical genetic matrix, 2015)
The whole screen tested about 5,500 compounds, of which about 2,000 (36%) were called active. Another 18% or so got no clear call; they are omitted. Rule as the data show it: active = normalized growth mostly below about 0.91 (no sharp cut-off); inconclusive = no clear call, values can overlap the other calls; inactive = mostly above about 0.92. The list shows a part of the results.

Assay: chemical genetic growth profiling, strain panel (AID 1159580);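 also: tested at 20 µM; growth read once vehicle control cultures reached saturation at 30 °C; 1 = growth at the plate median or of vehicle wells; lower values mean less growth of the strain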
Settings: S. cerevisiae deletion strains, growth OD

Measured: normalized growth

COc1c2ccoc2c(OC)c2oc(=O)ccc12
active: locus YLR258W, strain gsy2, active compounds read low 0.907 | locus YLR371W, strain rom2, active compounds read low 0.84 | locus YML120C, strain ndi1, active compounds read low 0.901 | locus YNL071W, strain lat1, active compounds read low 0.915 | locus YNL248C, strain rpa49, active compounds read low 0.849 | locus YOR184W, strain ser1, active compounds read low 0.871 | locus YPL078C, strain atp4, active compounds read low 0.882 | locus YPL106C, strain sse1, active compounds read low 0.832
inactive: locus YJR066W, strain TOR1, active compounds read low 0.939 | locus YJR075W, strain HOC1, active compounds read low 0.964 | locus YKL009W, strain mrt4, active compounds read low 0.956 | locus YKL068W, active compounds read low 0.996 | locus YKL085W, strain MDH1 (second series), active compounds read low 0.987 | locus YKL085W, strain MDH1, active compounds read low 0.987 | locus YKL160W, strain elf1, active compounds read low 0.933 | locus YKL190W, strain CNB1, active compounds read low 0.985 | locus YKR001C, strain vps1, active compounds read low 0.905 | locus YKR026C, strain gcn3, active compounds read low 0.99 | locus YKR091W, strain srl3, active compounds read low 0.991 | locus YLL001W, strain dnm1, active compounds read low 0.909 | locus YLL026W, active compounds read low 0.979 | locus YLL041C, strain sdh2, active compounds read low 0.981 | locus YLR027C, strain aat2, active compounds read low 0.975 | locus YLR039C, strain RIC1, active compounds read low 0.964 | locus YLR058C, strain SHM2, active compounds read low 0.959 | locus YLR102C, strain apc9, active compounds read low 0.979 | locus YLR113W, strain HOG1, active compounds read low 1.05 | locus YLR221C, strain rsa3, active compounds read low 0.983 | locus YLR262C, strain YPT6 (second series), active compounds read low 0.969 | locus YLR262C, strain YPT6, active compounds read low 1.05 | locus YLR268W, strain sec22, active compounds read low 0.921 | locus YLR320W, strain mms22, active compounds read low 0.945 | locus YLR330W, strain CHS5, active compounds read low 0.963 | locus YLR342W, strain FKS1, active compounds read low 0.99 | locus YLR357W, strain rsc2, active compounds read low 1.06 | locus YLR370C, strain arc18, active compounds read low 0.988 | locus YLR384C, strain iki3, active compounds read low 0.991 | locus YLR418C, strain cdc73, active compounds read low 0.932 | locus YML016C, strain PPZ1, active compounds read low 0.948 | locus YML032C, strain rad52, active compounds read low 0.951 | locus YML124C, strain tub3, active compounds read low 0.974 | locus YMR058W, strain fet3, active compounds read low 0.921 | locus YMR078C, strain ctf18, active compounds read low 0.969 | locus YMR125W, strain sto1, active compounds read low 0.994 | locus YMR129W, active compounds read low 0.986 | locus YMR205C, strain PFK2, active compounds read low 0.913 | locus YMR223W, strain ubp8, active compounds read low 0.974 | locus YMR231W, strain pep5, active compounds read low 0.991 | locus YMR263W, strain SAP30, active compounds read low 0.973 | locus YMR307W, strain GAS1, active compounds read low 0.956 | locus YNL067W, strain RPL9B, active compounds read low 0.999 | locus YNL128W, strain TEP1, active compounds read low 0.932 | locus YNL153C, strain GIM3, active compounds read low 0.947 | locus YNL183C, strain NPR1, active compounds read low 0.939 | locus YNL209W, strain ssb2, active compounds read low 0.958 | locus YNL233W, strain BNI4, active compounds read low 0.946 | locus YNL250W, strain rad50, active compounds read low 0.988 | locus YNL271C, strain bni1, active compounds read low 0.983 | locus YNL298W, strain CLA4, active compounds read low 0.929 | locus YNL307C, strain MCK1, active compounds read low 0.949 | locus YNL322C, strain KRE1 (second series), active compounds read low 0.986 | locus YNR049C, strain mso1, active compounds read low 0.993 | locus YNR052C, strain pop2, active compounds read low 1 | locus YOL006C, strain TOP1, active compounds read low 0.691 | locus YOL012C, strain htz1 0.85 | locus YOL147C, strain pex11, active compounds read low 0.984 | locus YOR001W, strain rrp6, active compounds read low 0.978 | locus YOR061W, strain CKA2, active compounds read low 0.931 | locus YOR069W, strain VPS5, active compounds read low 0.994 | locus YOR070C, strain gyp1, active compounds read low 0.951 | locus YOR080W, strain dia2, active compounds read low 0.992 | locus YOR083W, strain WHI5, active compounds read low 0.943 | locus YOR106W, strain vam3, active compounds read low 0.875 | locus YOR136W, strain idh2, active compounds read low 0.959 | locus YOR144C, strain elg1, active compounds read low 0.969 | locus YOR231W, strain MKK1, active compounds read low 0.962 | locus YOR265W, strain rbl2, active compounds read low 0.979 | locus YOR270C, strain vph1, active compounds read low 0.815 | locus YOR290C, strain snf2, active compounds read low 0.876 | locus YOR316C, strain cot1, active compounds read low 0.948 | locus YPL051W, strain arl3, active compounds read low 0.928 | locus YPL055C, strain LGE1, active compounds read low 0.868 | locus YPL240C, strain hsp82, active compounds read low 0.939 | locus YPL241C, strain CIN2, active compounds read low 0.993 | locus YPL256C, strain CLN2, active compounds read low 1.08 | locus YPR119W, strain clb2, active compounds read low 0.997 | locus YPR141C, strain kar3, active compounds read low 0.98 | locus YPR163C, strain tif3, active compounds read low 0.948 | locus YPR167C, strain met16, active compounds read low 0.983 | strain wtn01, active compounds read low 0.91
